Screens: PubChem BioAssay, Johns Hopkins Ion Channel Center
Rows were chosen to be rich in hits. Some 1.6% of all compounds tested hit in one or more screens of this group.
KCNQ2 inh – rat KCNQ2 potassium channel inhibitors, primary screen, cell-based, CHO-K1, FluxOR thallium flux, B-score. 20 min; hits give low values. B-score at 10 µM. 310,000 compounds, 1.1% hits. AID 2156, 2009;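 active = fluorescence ratio B-score at most minus 3 library SDs, with starting brightness B-score within 2 library SDs, cut at about -5.5 in these data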
KCNQ2 pot – potentiators of rat KCNQ2 potassium channel | CHO-K1 KCNQ2, FluxOR thallium flux fluorescence; hits give high values | B-score at 10 µM | 310,000 compounds, 0.54% hits | AID 2239, 2010;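 active = fluorescence ratio B-score at least 3 SD of library B-scores, with initial fluorescence B-score within 3 of them, cut at about 5.3 in these data; same plate scores as AID 2156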;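 also: B-score of peak minus minimum over baseline fluorescence ratio after K+ and Tl+ stimulus; positive B-score means potentiation of KCNQ2 with more thallium influx and brighter signal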
Kir21 conf inh – mouse Kir2.1 channel blockers, retest, confirmation, cell-based, FluxOR thallium flux, duplicate; shares compounds with KCNQ2 pot; Kir2.1-expressing cells, FluxOR thallium flux fluorescence; hits give low values; Tl flux remaining, % of negative control (hits give low values), % at 10 µM; 2,300 compounds, 41% hits; AID 2032, 2009;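 active = Primary-screen hit whose thallium flux fell at least 3 control SD below untreated wells in both duplicates, with normal baseline fluorescence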
HEK293 Tl flux – alters thallium flux in parental HEK293 cells, Kir2.1 counter-screen | shares compounds with KCNQ2 pot | FluxOR thallium flux fluorescence; 0% = unstimulated blank wells | FluxOR signal as % of negative control (100 = no effect), % at 10 µM | 2,300 compounds, 19% hits;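 active = dye signal at least 3 control SD above or below untreated wells in both duplicates, raw fluorescence within 3, either direction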;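 also: percent is based on the flux ratio of peak minus minimum fluorescence over baseline F0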
CHO-K1 Tl ctr – nonspecific thallium flux increase in parental CHO-K1, confirmation, counter-screen for KCNQ2 potentiator project, cell-based, FluxOR thallium flux, duplicate. shares compounds with KCNQ2 pot. parental CHO-K1 cells, FluxOR thallium flux fluorescence; zero = vehicle mean+3SD, 100% = vehicle-minus-blank window. activity increase over 3SD of controls, % at 10 µM. 1,200 compounds, 43% hits. AID 2282, 2010;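 active = signal rise of at least 3 SD above the untreated control mean, in both duplicate wells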;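 also: counter screen of KCNQ2 potentiator hits so any rise reflects channel-independent effects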
KCNQ1 sel pot – human KCNQ1 channel potentiation off-target, confirmation, selectivity assay for KCNQ2 potentiator project, cell-based, CHO, FluxOR thallium flux | AID 2283, 2010 | 1,200 compounds, 28% hits | shares compounds with KCNQ2 pot | activation over 3SD threshold, % at 10 µM | CHO KCNQ1 stable, FluxOR thallium flux fluorescence; beyond 3SD, as % of vehicle-control signal;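 active = fluorescence ratio rise of at least 3 SD of vehicle wells above their mean, in both replicate wells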
Target sequence (P51787 whole entry, looked up): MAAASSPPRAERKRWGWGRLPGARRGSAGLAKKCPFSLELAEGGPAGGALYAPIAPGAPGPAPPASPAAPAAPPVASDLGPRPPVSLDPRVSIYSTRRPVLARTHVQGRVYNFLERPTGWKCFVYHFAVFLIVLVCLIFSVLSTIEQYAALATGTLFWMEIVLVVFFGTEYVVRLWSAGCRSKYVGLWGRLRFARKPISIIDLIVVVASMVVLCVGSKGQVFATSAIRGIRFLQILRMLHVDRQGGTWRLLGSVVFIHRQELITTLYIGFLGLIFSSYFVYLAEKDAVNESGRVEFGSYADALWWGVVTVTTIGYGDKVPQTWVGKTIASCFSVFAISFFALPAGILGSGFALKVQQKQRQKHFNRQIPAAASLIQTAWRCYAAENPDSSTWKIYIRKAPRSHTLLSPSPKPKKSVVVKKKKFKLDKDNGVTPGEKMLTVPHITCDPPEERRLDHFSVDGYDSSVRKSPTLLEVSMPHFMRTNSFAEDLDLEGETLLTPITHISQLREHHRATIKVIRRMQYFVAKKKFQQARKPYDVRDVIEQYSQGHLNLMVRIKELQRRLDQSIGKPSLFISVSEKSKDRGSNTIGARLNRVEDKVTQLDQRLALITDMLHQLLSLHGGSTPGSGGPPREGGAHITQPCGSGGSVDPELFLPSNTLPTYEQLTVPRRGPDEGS
KCNQ2 pot conf – rat KCNQ2 channel potentiators, confirmation, cell-based, CHO, FluxOR thallium flux, duplicate. shares compounds with KCNQ2 pot. CHO-KCNQ2 cells, FluxOR thallium flux fluorescence. potentiation, less the hit threshold, % at 10 µM. 1,200 compounds, 68% hits. AID 2287, 2010;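 active = fluorescence ratio rising 3 SD or more over the vehicle control mean in both replicates, plus primary screen hit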;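 also: peak minus minimum thallium fluorescence divided by baseline after K/Tl stimulus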
Kir2-1 sel – mouse Kir2.1 channel activation off-target, confirmation, selectivity assay for KCNQ2 potentiator project, cell-based, HEK293, FluxOR thallium flux | HEK293 Kir2.1, FluxOR thallium flux fluorescence | activity over 3SD threshold, % at 10 µM | shares compounds with KCNQ2 pot | AID 2345, 2010 | 1,200 compounds, 2% hits;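 active = fluorescence ratio rise of at least 3 SD above the vehicle-control mean, seen in both replicates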
KCNQ2 W236L pot – potentiators of retigabine-insensitive KCNQ2 W236L, mechanism study for KCNQ2 potentiator project, cell-based, rat KCNQ2 W236L, CHO, automated patch clamp; automated patch clamp current; 940 compounds, 10% hits; current increase over 3SD of negative controls (%), hits give high values, % at 25 µM; shares compounds with KCNQ2 pot;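 active = current increase at least 3 SD of the untreated controls above them in both duplicate recordings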
Hits are given with their value; i = inactive; nt = no result shown.

SMILES	KCNQ2 inh	KCNQ2 pot	Kir21 conf inh	HEK293 Tl flux	others
Cc1ccc(NCc2nnc(SCC(=O)c3ccccc3)o2)c(C)c1	i	nt	nt	nt
Cc1nc(SCC(=O)N2CCCCC2)c2c(C)c(C)sc2n1	i	7.4	i	i	CHO-K1 Tl ctr=i;KCNQ1 sel pot=100;KCNQ2 pot conf=41;Kir2-1 sel=i;KCNQ2 W236L pot=i
O=C(O)c1cc2nccc(-c3ccc(F)cc3)n2n1	i	i	nt	nt
CC(C)(C)NC(=O)C12CC3CC(CC(Cl)(C3)C1)C2	i	i	nt	nt
Cc1cc(=O)n2[nH]c(C)c(-c3ccccc3)c2n1	i	nt	nt	nt
C[C@@H]1CC=C[C@H]2[C@H]1C(=O)N(Cc1ccccc1)[C@H]2c1ccc2ccccc2c1	i	nt	nt	nt
Cc1ccc(OCC(O)Cn2c(=N)n(Cc3ccccc3)c3ccccc32)cc1 (stereo not drawn)	i	nt	38%	i
Cc1ccc(C2C(C#N)=C(N)OC3=C2C(=O)CCC3)s1 (stereo not drawn)	i	6.5	i	i	CHO-K1 Tl ctr=i;KCNQ1 sel pot=3.7;KCNQ2 pot conf=1.5;Kir2-1 sel=i;KCNQ2 W236L pot=i
COc1ccc(NC(=O)CN(C)C(=O)/C=C/c2cn(-c3ccccc3)nc2-c2ccc(C)cc2)cc1	i	nt	nt	nt
CN1CCN(C2=C(Cl)C(=O)N(C3CCCCC3)C2=O)CC1	i	nt	nt	nt
COCCCN1CC(=O)N2Cc3[nH]c4ccccc4c3C[C@H]2C1=O	i	nt	nt	nt
COc1ccc(-n2c(=O)c3c4c(sc3n(CC(=O)NCC3CCCO3)c2=O)CCCC4)c(OC)c1 (stereo not drawn)	i	nt	nt	nt
CCN(Cc1ccc(OC)c(COC)c1)CC1CCCN(CCc2cccc(F)c2)C1 (stereo not drawn)	i	nt	nt	nt
COc1ccc(S(=O)(=O)NCC(=O)N(CC(=O)NCc2ccco2)C2CCCC2)cc1	i	nt	nt	nt
COc1cc(CNC2CCCC2)cc(Cl)c1OCc1ccc(F)cc1	i	nt	nt	nt
CN1CCN(C2Cc3ccc(F)cc3Sc3cc(F)c(Cl)cc32)CC1 (stereo not drawn)	i	nt	nt	nt
COC(=O)/C=C/c1ccc2c(c1)OCO2	i	i	nt	nt
COc1cc(/C=C2\SC(=S)N(CCC(=O)N3CCCCC3)C2=O)cc(OC)c1OC	i	nt	nt	nt
Cc1ccc(S(=O)(=O)NCCC(=O)Nc2ncccc2O)cc1C	i	i	nt	nt
COC(=O)CSc1nnc(CSc2nc(C)cc(C)n2)n1Cc1ccco1	i	nt	nt	nt
COc1ccc(CNS(=O)(=O)NCc2ccc(C)cc2)cc1OC	i	nt	nt	nt
O=C(Nc1cnn(C23CC4CC(CC(C4)C2)C3)c1)c1cc(-c2ccccc2)on1	i	i	nt	nt
Cc1sc2nc3ccc(NCc4ccco4)nn3c(=O)c2c1C	i	6.7	i	i	CHO-K1 Tl ctr=46;KCNQ1 sel pot=i;KCNQ2 pot conf=i;Kir2-1 sel=i
O=C(Nc1ncccn1)c1cc([N+](=O)[O-])cc([N+](=O)[O-])c1	i	i	nt	nt
Fc1ccc(C(CCNCc2ccccn2)c2ccc(Cl)cc2)cc1 (stereo not drawn)	i	nt	34%	i
SMILES	KCNQ2 inh	KCNQ2 pot	Kir21 conf inh	HEK293 Tl flux	others
O=C(Cn1ccc([N+](=O)[O-])n1)NCc1ccccc1	i	i	nt	nt
Cc1cc(C(=O)CCC(=O)N2CCN(S(=O)(=O)c3ccccc3)CC2)c(C)s1	i	6.23	i	i	CHO-K1 Tl ctr=i;KCNQ1 sel pot=i;KCNQ2 pot conf=11.3;Kir2-1 sel=i;KCNQ2 W236L pot=i
O=[N+]([O-])c1cc(Cl)c(O)c2ncccc12	i	5.7	i	i	CHO-K1 Tl ctr=i;KCNQ1 sel pot=66;KCNQ2 pot conf=i;Kir2-1 sel=i;KCNQ2 W236L pot=i
CNS(=O)(=O)/C=C/c1ccccc1	i	16	i	i	CHO-K1 Tl ctr=i;KCNQ1 sel pot=i;KCNQ2 pot conf=i;Kir2-1 sel=i
Fc1cccc2sc(Nc3nc4c(F)cccc4s3)nc12	i	i	i	i
CCc1nc(SCC(=O)c2ccc(Cl)s2)c2oc3ccccc3c2n1	i	10.1	i	i	CHO-K1 Tl ctr=i;KCNQ1 sel pot=53.6;KCNQ2 pot conf=i;Kir2-1 sel=i
COc1ccc(CC(=O)N/N=C(\C)CC(=O)Nc2ccc(N(C)C)cc2)cc1OC	i	i	nt	nt
O=C(CCS(=O)(=O)c1ccc(F)cc1)Nc1nc(-c2ccncc2)cs1	i	nt	nt	nt
Cc1nn(C(C)C(=O)O)c(=O)c2c1sc1ccccc12 (stereo not drawn)	i	nt	nt	nt
CCCc1ccc(C(C)NC(=S)NC2CCCCC2)cc1 (stereo not drawn)	i	22.5	i	i	CHO-K1 Tl ctr=i;KCNQ1 sel pot=0.9;KCNQ2 pot conf=39.2;Kir2-1 sel=i;KCNQ2 W236L pot=i
CCC1CCCCN1C(=O)CSc1nnc(CNC(=O)c2c(F)cccc2Cl)o1 (stereo not drawn)	i	nt	nt	nt
CCOC(=O)c1c(CSc2ccc(CC)cc2)oc2ccc(O)c(CN(C)C)c12	-5.8	i	16%	i
CC(C)Oc1ccc(C(CCNCc2ccc(O)cc2)c2ccccc2)cc1 (stereo not drawn)	i	nt	nt	nt
CSCCC(NC(=O)c1ccc(Cl)cc1)C(=O)OCC(=O)N1CCCC1=O (stereo not drawn)	i	8.8	i	i	CHO-K1 Tl ctr=i;KCNQ1 sel pot=i;KCNQ2 pot conf=18;Kir2-1 sel=i;KCNQ2 W236L pot=26%
COc1ccc(NC(=O)/C(Cl)=C(/Cl)S(=O)Cc2ccccc2)cn1 (stereo not drawn)	i	12	i	64%	CHO-K1 Tl ctr=0.3;KCNQ1 sel pot=i;KCNQ2 pot conf=12;Kir2-1 sel=i;KCNQ2 W236L pot=3.2%
O=C(NCc1ccccc1)c1c[nH]c2ccccc2c1=O	i	i	nt	nt
COc1ccccc1CNC(=O)CCCc1nnc2n(C)c(=O)c3sccc3n12	i	nt	nt	nt
CCN(CC)CCNC(=S)Nc1ccc(F)cc1	i	nt	nt	nt
COc1ccc(C2c3c(oc4ccccc4c3=O)C(=O)N2CCCN2CCOCC2)cc1 (stereo not drawn)	i	nt	nt	nt
CCN(CC)S(=O)(=O)c1cccc(C(=O)N[C@H](C(=O)NNC(=O)c2ccccc2)C(C)C)c1	i	8.03	i	i	CHO-K1 Tl ctr=i;KCNQ1 sel pot=0.2;KCNQ2 pot conf=i;Kir2-1 sel=i
Cc1c(C(=O)OCC(=O)N2CCC(C)CC2)oc2ccccc12	i	10.9	i	i	CHO-K1 Tl ctr=14.4;KCNQ1 sel pot=i;KCNQ2 pot conf=17.2;Kir2-1 sel=i;KCNQ2 W236L pot=i
CN(C)c1cc[n+](CC(=O)Nc2ccc(OC(F)F)cc2)cc1	i	nt	nt	nt
